Experimental data reported in the supplement of paper PMC3334620.
Over roughly 33,000 sequences, “E-score (-0.5 to 0.5)” has its median near -0.035; the highest 2% begin near 0.34. Only a selection was taken, and the highest values are over-represented in it overall.

What follows are sequences tested against T1, Mot3 (UniProt P54785) (assay: PBM E-score (8-mer binding enrichment) (E-score (-0.5 to 0.5)); higher = stronger / more preferred TF binding). Conditions: protein concentration: 200 nM; construct: GST-full length.
T1 sequence: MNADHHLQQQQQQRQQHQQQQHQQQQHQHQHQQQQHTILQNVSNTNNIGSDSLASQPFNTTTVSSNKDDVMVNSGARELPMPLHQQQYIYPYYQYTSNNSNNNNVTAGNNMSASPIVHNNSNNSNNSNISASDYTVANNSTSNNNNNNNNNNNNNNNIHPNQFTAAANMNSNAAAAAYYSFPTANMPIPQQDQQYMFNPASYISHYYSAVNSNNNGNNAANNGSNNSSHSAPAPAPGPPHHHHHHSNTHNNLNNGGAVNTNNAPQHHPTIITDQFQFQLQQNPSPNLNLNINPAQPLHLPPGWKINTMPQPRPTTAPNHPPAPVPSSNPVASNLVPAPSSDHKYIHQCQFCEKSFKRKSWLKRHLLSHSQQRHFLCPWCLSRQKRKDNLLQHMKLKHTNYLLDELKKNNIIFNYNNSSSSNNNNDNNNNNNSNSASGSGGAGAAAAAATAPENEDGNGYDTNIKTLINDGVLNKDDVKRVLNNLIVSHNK
Experimental: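 Universal 'all 10-mer' protein binding microarrays (Agilent AMADID 015681) probed with GST-tagged S. cerevisiae TFs (full-length or DBD) made by in vitro transcription/translation (PURExpress), about 100-200 nM. Bound TF was detected with fluorescent anti-GST. Each ungapped 8-mer (which stands for itself and its reverse complement) is scored by the PBM enrichment score (E-score), a modified Wilcoxon-Mann-Whitney statistic from -0.5 to +0.5, computed with the Universal PBM Analysis Suite. Scale: above 0.35 generally sequence-specific binding.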

Sequence	PBM E-score
AAAGGCTT	-0.0548
GCACAGTA	-0.0809
CCAACTCC	-0.135
AAGAGGCT	-0.222
CCTAGGAC	-0.0674
GACAGGAC	-0.231
AGACATGC	0.0904
AGTCAGTG	-0.157
CAGGTATC	0.056
AACTTTCC	0.0113
GGAAGGAA	0.384
TGTACACA	0.34
ATACCTTA	-0.0699
AGGCAAAA	0.467
CAATACAC	0.331
ACGTAAAT	0.272
ATTTACTC	0.159
GAAGGCCA	-0.0342
ATCCATCA	-0.0789
GACAGCCA	-0.186
AGGTTGGA	-0.173
CGGCTTCA	-0.131
TGTTAACA	0.361
CAGTTAGC	-0.274
CGTACATA	0.305

Sequence	PBM E-score
ATGTAATG	0.395
CCCTTTAC	0.15
GTTTCCGA	0.122
CTCTCTGC	-0.112
ATACGGTC	-0.061
AAGGTCCC	-0.184
AACGTGCC	0.397
AAGGAAGG	0.176
CGGTCCCA	-0.296
AAGGAAAA	0.417
ATCAGCCC	-0.272
AGGGATCC	-0.223
CAAGGCCC	0.0163
CCTGAACC	0.206
AAAGGAAA	0.442
AAACCTGG	0.0922
ACAGGCAT	0.409
AGGCTCGG	0.146
GGTACATA	0.238
GAAGGCGC	0.362
CTGCAAGA	0.0551
AGTGTACA	0.273
CCAAGACG	-0.236
CGGAACCG	-0.249
CGCATGTC	0.146

Sequence	PBM E-score
AGTGCGAT	-0.00843
ACAACAAT	0.182
ACATGTCA	0.319
AATCAGGT	0.153
AGCGTGAT	-0.153
AATCAAGC	-0.177
GTCATGCA	0.0879
TAGTGGAA	-0.00095
GCCGTGAA	-0.128
CATTAACA	0.299
GAGGCAAC	0.435
ATGTGTAA	0.352
CGTGTTGC	0.242
ACCCAGCC	-0.259
GATCTAGC	-0.194
CGTGTGCC	0.23
ACGTAATC	0.29
CAAGGGGC	-0.148
CGTAAAAA	0.258
AAGGCAGG	0.231
AATTTCCC	-0.164
GGCCTGAA	-0.277
ACTGAGGC	-0.119
ATTCCTTG	0.0459
GGGCACAC	0.178

Sequence	PBM E-score
ATAAGTTA	0.213
AGGAAATC	0.373
AGGCAGCC	0.317
AGAAGGCG	0.27
ATCAGGAA	0.343
ACGCATCG	-0.0642
CCGGGTCC	-0.279
GTCGCAAA	0.0742
CTGCCTCA	-0.15
AGTGCCAA	-0.0129
GCAGGCGA	0.123
CGGAACGC	-0.0837
ATAACACG	0.391
AAGCCTTA	-0.147
AGGCATGG	0.229
AAGCACAT	0.0905
AAAGGCAA	0.486
AAGGCGAA	-0.0356
ATGTTTAA	0.285
GAACATGA	0.238
GAATCTAA	-0.0012
AGACATGG	0.139
AGTTCCTA	0.433
CGGCAAGC	-0.0333
GGATTAGA	-0.13

Sequence	PBM E-score
CTCCCTTA	-0.018
GTCCGGAA	-0.0613
GAAGGAGC	-0.251
ACATGCCA	0.304
AGTTCAGC	-0.141
GTAAGGTA	0.321
CATGTAGA	0.39
GCAGCCTA	-0.0663
CCTGTAAA	0.335
AGTGCCAC	-0.35
AAAGGCCT	-0.0542
AGTGTTAG	0.0278
ATTTCCCA	-0.0389
CCGACCAC	-0.189
AAACATGT	0.374
AGATAGTC	-0.0427
AGTAGAAG	0.0882
CCAAGGCA	0.458
TAGAGGAA	-0.0809
TCAAGGAA	0.363
ATACACGG	0.375
ACCATGTA	0.404
CTCAGCAG	-0.113
GTAGGAAC	0.457
ATACATCA	0.16

Sequence	PBM E-score
AAAGGCGG	0.0743
TAGGGGGA	-0.264
AGGAACCG	0.442
TACAGGGA	0.0536
ACGGAACC	0.0959
CGGAACTC	-0.29
AGTACCAG	-0.106
CACAGGTC	-0.272
CACGTTGC	0.158
CTACACTC	0.0954
AGGAACAT	0.422
CTCGTGTC	0.184
AACACGAT	0.349
CTAGTTTC	-0.178
CGAAGGCG	0.193
CCAAGTCG	-0.155
GGCCGAAA	-0.186
GGTTTTAC	0.154
AACTAGAT	0.138
ATACATGA	0.363
GAATGCAA	-0.0468
CCGCCTAC	-0.166
AACACAAA	0.22
TCAGGCAA	0.483
CGGCAATC	-0.109

Sequence	PBM E-score
TCAAGGCA	0.458
TACCAATA	-0.253
CCTATGTA	0.348
AGTGGGAT	-0.0984
CAAGCGTC	-0.0912
ATGGGAGC	-0.193
ACACCTGT	0.193
TATGTAAA	0.434
CGGTACGA	-0.155
CCGTTCTA	0.17
GACGTGTA	0.318
ATAAACCG	-0.195
AATCTCTA	-0.0669
ACAACGGC	-0.0371
AGTTCGCG	-0.0658
CGGGCACG	0.263
GAAGGTAC	0.438
CCGCGTAA	0.336
CTTTTCCC	-0.0316
CGATCAAC	0.0859
AGTGCCTG	0.49
AACTTCCT	0.15
CCGGCGAG	-0.369
AAAAGGTC	-0.161
ATACATGG	0.374
